Compound activity: PubChem, The Scripps Research Institute Molecular Screening Center
MITF inh: blocks human microphthalmia-associated transcription factor. O75030. inhibition, % at 2.6 µM. AlphaScreen MITF homodimerization, bead proximity signal. 650,000 tested, 0.91% active; in the data active = inhibition above about 50%
GPR151 activ: human GPR151 activation; Q8TDV0; PathHunter beta-arrestin GPR151 cells, luminescence; activation, % at 11.2 µM; 650,000 tested, 1% active; AID 1508602; in the data active = activation above about 4.9%
FBW7 act: human FBW7 E3 ligase activation, primary screen; AlphaScreen FBW7–phospho-cyclin E peptide binding, activator screen; normalized activity (activation), % at 26.1 µM; 650,000 tested, 0.13% active; in the data active = normalized activity above about 1.9%;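 note: purified mutant Fbw7 with reduced substrate affinity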
TEAD-YAP block: TEAD-YAP interaction inhibition. HEK-TIYL cells, TEAD-Gal4/YAP UAS-luciferase luminescence. inhibition, % at 9.12 µM. 640,000 tested, 1.4% active. AID 1259422; in the data active = inhibition above about 32%
GPR151 conf act: human GPR151 activation, confirmation screen; shares compounds with GPR151 activ; GPR151 PathHunter beta-arrestin cells, luminescence, 90 min; % of EA-reagent control over plate median; activation, % at 11.2 µM; 6,700 tested, under 10 active; AID 1508609;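 active = mean percent activation across replicates above the confirmation screen cutoff of 4.91%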
GPR119 ag: GPR119 activation, counter-screen for GPR151 activators; shares compounds with GPR151 activ; GPR119 PathHunter beta-arrestin cells, luminescence, 90 min; 0 = compound-well median, 100 = enzyme-acceptor control; activation, % at 11.2 µM; 6,700 tested, 0.3% active; AID 1508611;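 active = mean percent activation in the counterscreen above 29.09%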;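 note: counterscreen on off-target GPR119 to flag nonselective hits from the GPR151 activator screen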
Numbers stand for hits; 0 = inactive; - = not tested or not shown; ! = not active in a repeat. Shown are actives, neighbours in structure and some others; about 3.4% of the full set was active somewhere.

SMILES	MITF inh	GPR151 activ	FBW7 act	TEAD-YAP block	GPR151 conf act	GPR119 ag
O=C(CCc1nc2ccccc2c(=O)[nH]1)OCc1cc([N+](=O)[O-])cc2c1OCOC2	0	0	0	0	-	-
CC(=O)N1CCc2c(sc(NC(=O)C(C)(C)C)c2C(N)=O)C1	0	6.4	0	0	0	0
CCC(=O)Nc1nc2c(OC)ccc(OC)c2s1	0	5.0	0	0	0	0
CCOC(=O)C(C(=O)NCc1ccccc1)C1CCCCC1 (centres undefined)	0	5.9	0	0	0	0
Cc1ccccc1OCC(=O)NN1CC(O)=C(c2nc(-c3ccc(F)cc3)cs2)C1=N	0	5.6	0	0	0	0
COc1cc(Nc2nc3c(NCCO)ncnc3n2C(C)C)cc(OC)c1OC	0	0	0	0	-	-
CN(C)CC(C)(C)CNCC(=O)Nc1cc(C(F)(F)F)cc(C(F)(F)F)c1	0	6.0	0	0	0	0
CC1=C(C)SC(=C(C#N)c2nnc(N3CCOCC3)n2-c2ccccc2)S1	0	5.4	0	0	0	0
Nc1ccc(C(=O)Nc2ccc(Oc3cccc(Oc4ccc(NC(=O)c5ccc(N)cc5)cc4)c3)cc2)cc1	0	6.1	0	0	0	0
O=c1cc(Cc2ccccc2)nc2c(-c3ccccc3)c[nH]n12	0	7.4	0	0	0	0
O=C1N[C@@H](Cc2cnc[nH]2)C(=O)N2CCN(C(=O)NCc3ccccc3)C[C@H]12	0	0	0	0	-	-
CC1Oc2nc3ccccc3cc2CN(Cc2ccc3c(c2)OCO3)C1=O (centres undefined)	0	0	0	0	-	-
CCOC(=O)c1c(NC(=S)NC(=O)c2ccc(C(=O)c3ccccc3)cc2)sc2c1CCC2	0	0	0	0	-	-
Cc1ccc(C)n1-c1ccc(C(=O)O)cc1	0	0	0	0	-	-
Cc1ccc(-c2nnc(C3CCN(S(=O)(=O)c4ccc(Cl)s4)CC3)o2)cc1	0	7.0	0	0	0	0
N#Cc1cc(-c2ccnc(Nc3ccc(-n4cnc(N5CCOCC5)n4)cc3)n2)cc(N2CCCC(O)C2)c1 (centres undefined)	0	0	0	0	-	-
COc1ccccc1NC(=O)c1c(NC(=O)c2ccccc2Cl)sc2c1CCC(C(C)(C)C)C2 (centres undefined)	0	0	0	0	-	-
CCN(CC(=O)NC(C)C)C(=O)C(CCSC)NC(=O)c1cccc(C)c1 (centres undefined)	0	6.3	0	0	0	0
Cc1cc(C)nc(NS(=O)(=O)c2ccc(NC(=O)c3c(F)cccc3F)cc2)n1	0	0	0	0	-	-
OCC1(Cc2cccc(Cl)c2)CCCN(Cc2ccccn2)C1 (centres undefined)	0	0	0	0	-	-
O=S(=O)(Nc1ccc(S(=O)(=O)Nc2ccccc2)cc1)c1ccccc1	0	0	0	0	-	-
CC(=O)Nc1ccc(C(=O)NCCNC(=O)Cc2ccc(F)cc2)cc1	0	5.5	0	0	0	0
O=C(Cc1ccccc1)N1CCC(N2CCCC2)CC1	0	0	0	0	-	-
c1ccc(Cc2nc3ccc(Nc4nccc(-c5cncc(N6CCOCC6)c5)n4)cc3o2)cc1	0	0	0	0	-	-
O=C(NCC(F)(F)F)c1cnc2scc(-c3ccc(Cl)s3)n2c1=O	0	0	0	0	-	-
SMILES	MITF inh	GPR151 activ	FBW7 act	TEAD-YAP block	GPR151 conf act	GPR119 ag
CC(c1ccccc1)c1ccc(O)c(O)c1 (centres undefined)	0	0	0	0	-	-
COc1ccccc1NC(=O)C1OC2OC(C)(C)OC2C2OC(C)(C)OC12 (centres undefined)	0	0	0	0	-	-
CCCNc1nc(Nc2ccc(C)cc2)nc(N2CCCC2)n1	0	4.9	0	0	0	0
Cc1cc(N2CCC(C(=O)Nc3cccc4c3CCCC4)CC2)n2ncnc2n1	0	0	0	0	-	-
Cc1ncc(CN2CCC3(CC2)NC(=O)c2ccccc2O3)n1C	0	4.9	0	0	0	0
O=c1c(Nc2cccc(Cl)c2)c(-c2ccccc2)c1=O	0	0	0	0	-	-
COc1cccc(-c2cc(CC(=O)NCCC3=CCCCC3)no2)c1	0	6.1	0	0	0	0
Cc1cc(C)cc(C(=O)Nc2ccc([N+](=O)[O-])cc2C)c1	0	8.9	0	0	0	0
CC1CCC(NC(=O)C2CCC(CNc3c(N4CCC(C)CC4)c(=O)c3=O)CC2)CC1 (centres undefined)	0	0	0	0	-	-
CC(C)NCC(O)COc1cccc2ccccc12 (centres undefined)	0	5.5!	0	0	0	0
COc1cccc(C(=O)/C=C/c2ccccc2OC)c1	0	7.1	0	0	0	0
c1cc(CNc2nc3nonc3nc2NC2CC2)c2cc[nH]c2c1	0	5.5	0	0	0	0
